# Screens (PubChem BioAssay)
# Most compounds without a hit are left out; they make up all but 19% or so of the library.
# HT1080-NT tox: kills 2HG-producing HT-1080-NT fibrosarcoma cells. actives 1.6% (n = 360,000). Potency, µM (series often up to 46.1 µM), for the others: at the top dose activity, negative = less viability, actives largely listed as cytotoxic. HT-1080-NT fibrosarcoma viability, CellTiter-Glo ATP luminescence, 48 h. AID 686970;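 note: NT is the 2HG producing partner of a matched IDH1 knockdown line; 0% = DMSO-treated cells and -100% = media-only wells without cells; nearly all actives have a fitted effect of over 55% in size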
#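 HT-1080-NT; 750 cells/well; 5% FBS RPMI; 48 h compound, 37 degrees C; CellTiter-Glo luminescence; curve fitting and curve-class assignment.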
# DT40 TDP1 no CPT: qHTS for Inhibitors of human tyrosyl-DNA phosphodiesterase 1 (TDP1): qHTS in cells in absence of CPT | Potency, µM (highest dose often 46.2 µM), without a hit: at the top dose activity change, negative = growth inhibition, most hits filed as inhibitors | DT40 Tdp1-/- hTDP1 cells, no CPT, ATP luminescence, 48 h | actives 15% (n = 420,000); note: nearly all actives have a fitted effect of over 55% in size
#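 Chicken DT40 Tdp1-/- cells complemented with human TDP1, screened without camptothecin (DMSO vehicle only), 400 cells/well. Compounds pin-transferred, cells incubated at 37 °C for at least 48 hr. Growth read as ATP-dependent luminescence (CellTiter-Glo, 30 min at RT).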
# KB-3-1 cytotox: kills parental KB-3-1 adenocarcinoma cells. KB-3-1 viability, CellTiter-Glo ATP luminescence, 72 h. Potency, µM (titrated, usually from 46.1 µM), usual class: cytotoxic. actives 1.4% (n = 400,000). AID 1347075; note: nearly all actives have a fitted effect of over 60% in size
#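 72 h, 37 °C compound treatment of KB-3-1 parental cells; CellTiter-Glo added, 10 min, luminescence read. Data corrected against DMSO-only plates and normalized before curve fitting.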
# HT1080 IDH1KD tx: toxicity to HT-1080 IDH1 knockdown cells (counter line); HT-1080 IDH1 knockdown viability, ATP luminescence, 48 h; Potency, µM (top dose mostly 46.1 µM), for the others: at the highest dose activity, negative = toxicity, most hits filed as cytotoxic; actives 2% (n = 360,000);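 note: 0% = DMSO wells and -100% = cell-free medium wells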
#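 Luminescent ATP read-out (CellTiter-Glo, 10 min at room temperature) after 48 h compound exposure at 37 °C gave viability of IDH1-knockdown HT-1080 cells. Activity was normalised to DMSO and cell-free wells, then fitted as concentration-response curves.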
# KB-V1 cytotox: kills drug-selected multidrug resistant KB-V1 cells; KB-V1 MDR cells viability, CellTiter-Glo, 72 h; Potency, µM (highest dose often 46.1 µM), actives largely listed as cytotoxic; actives 3.4% (n = 400,000); note: nearly all actives have a fitted effect of over 60% in size
#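 Readout: CellTiter-Glo luminescence, 10 min after addition. Cells: KB-V1 MDR subline, 72 h at 37 degrees C with compound. Analysis: corrected, normalized data fitted to concentration-effect curves.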
# TDP1 cell CPT: growth inhibition of DT40 Tdp1-/-;hTDP1 cells with camptothecin (screen for TDP1 inhibitors) | chicken DT40 Tdp1-/-;hTDP1 cells + 20 nM CPT, ATP luminescence, 48 h | Potency, µM (series often up to 46.2 µM), for the others: top-dose activity change, negative = growth inhibition, actives largely listed as inhibitors | actives 12% (n = 420,000); note: nearly all actives have a fitted effect of over 55% in size
#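 Chicken DT40 Tdp1-/- cells stably complemented with human TDP1 were seeded at 400 cells/well in medium containing 20 nM camptothecin, exposed to pin-transferred compounds, and grown at 37 °C for at least 48 hr. Viability was read as ATP luminescence.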
# Starred values were filed as active, the others as inactive; i = inactive; ? = inconclusive; . = not tested or not shown; ! = repeats disagree; [ ] = another dose, or the depositor's remark. Calls come from the whole dose curve; as a rule, active = well fitted curve in the direction sought with a large enough effect; inconclusive = small, poorly fitted or top-dose-only effect, or another doubt; inactive = no such curve, though single readings can be large; an effect the other way counts as inactive or inconclusive. Unless noted, % is set by controls: 0 for no effect and ±100 for the full control effect; potency is the fitted concentration of half-maximal effect.
SMILES,HT1080-NT tox,DT40 TDP1 no CPT,KB-3-1 cytotox,HT1080 IDH1KD tx,KB-V1 cytotox,TDP1 cell CPT
COc1ccc(N(C)S(=O)(=O)c2ccc(Cl)c(C(=O)NCCc3ccc(Cl)cc3)c2)cc1,2%,12µM*,?,-13%,?,9.2µM*
CCCN1C(=O)S/C(=C\c2ccc(N3CCOCC3)o2)C1=O,?,21µM*,?,?,?,?
Cc1cc(C(=O)CSc2nnnn2-c2ccccc2)c(C)n1-c1ccc2c(c1)OCO2,-10%,13µM*,?,-20%,7.3µM*,23µM*
Cc1c(C(=O)COC(C)(C)C)[nH]c2ccccc12,5%,?,i,-1%[9.24 µM],i,21µM*
CC1=C(C(=O)OC2CCCC2)C(c2coc3ccccc3c2=O)C2=C(CC(C)(C)CC2=O)N1 (stereo not given),?,?,i,?,i,16µM*
O=C(Nc1cccc(S(=O)(=O)NC2=NCCC2)c1)c1cc(-c2ccccn2)nc2ccccc12,23µM*,16µM*,i,?,i,23µM*
CN(C)c1ccc(Nc2nc(N)c([N+](=O)[O-])c(N3CCOCC3)n2)cc1,-11%,26µM*,i,-18%,i,?
O=[N+]([O-])c1nn(-c2cccc(Cl)c2)n(O)c1=NCc1cccnc1,-4%,13µM*,i,9%,i,8.2µM*
COc1ccc(-c2csc(N3C(=O)C4C5c6ccccc6C(c6ccccc65)C4C3=O)n2)cc1 (stereo not given),17%,-29%,i,?,6.5µM*,-20%
CC1CCCCN1C(=O)c1ccc2c(c1)N(Cc1ccc(F)cc1)C(=O)c1ccccc1S2(=O)=O (stereo not given),.,18µM*,i,.,i,?
COc1ccccc1/C=C/c1cnccn1,.,?,?,.,i,-5%
CCOC(=O)c1cc(C)n(-c2ccc(OC)c(OC)c2)c1C,-5%,18µM*,i,-13%,i,?
CN1OC[C@@H]2CN(Cc3ccccc3)[C@H](c3cccc(-c4ccccc4)c3)C[C@@H]21,-17%,?,i,-13%,i,?
CCOC(=O)C1CCN(Cc2cnc(Oc3ccc(C(C)(C)C)cc3)s2)CC1,-2%,21µM*,i,-5%,i,?
COc1ccc(/C=C2/CC/C(=C\c3ccc(OC)c(OC)c3OC)C2=O)c(OC)c1OC,6%,8.2µM*,i,-4%,2.1µM*,?
COc1ccc(-c2noc(CN(C)S(=O)(=O)c3ccccc3)n2)cc1OC,10%,?,i,24%,?,16µM*
CC(C)NS(=O)(=O)c1ccc(NC(=O)C(C)Oc2ccc(C(=O)c3ccccc3)cc2)cc1 (stereo not given),?,18µM*,?,?,?,23µM*
COc1ccc(N(CC(=O)NCCc2cccc(C)c2)S(=O)(=O)c2c(C)noc2C)cc1,-15%,18µM*,i,3%,i,?
FC(F)(F)c1ccccc1-c1nc(N2CCNCC2)c2ccccc2n1,.,-14%,.,.,.,?
Cc1nn(-c2ccccc2)c2nc(-c3ccncc3)cc(C(=O)NCc3ccco3)c12,?,18µM*,?,?,?,?
CN(Cc1cc2ccccc2[nH]c1=O)S(C)(=O)=O,-8%,-4%,i,2%,i,-13%
CCOC(=O)c1cc(-c2ccccc2)n(-c2cccc(C(=O)N(C)c3ccc(C)cc3)c2)c1C,.,8.2µM*,16µM*,.,?,-80%
O=C(NC1CCCCC1)C(c1ccnc2ccccc12)n1c(=O)c(-c2ccco2)nc2ccccc21 (stereo not given),-26%,13µM*,i,-27%,i,13µM*
C[C@@H](C(=O)Nc1nc(-c2ccccn2)cs1)N1C(=O)C2CCCCC2C1=O (stereo not given in full),-26%,?,?,-2%[9.24 µM],i,?
O=C(NNS(=O)(=O)c1cccc(Cl)c1)c1cc(-c2ccc(F)cc2)nc2ccccc12,-9%,-8%,i,-18%,i,6%
SMILES,HT1080-NT tox,DT40 TDP1 no CPT,KB-3-1 cytotox,HT1080 IDH1KD tx,KB-V1 cytotox,TDP1 cell CPT
CC(OC(=O)COc1ccccc1Cc1ccccc1)C(=O)N(C)c1ccccc1 (stereo not given),2%,?,i,-9%,i,-1%
COc1ccc(-c2nnc(SCC(=O)NC(=O)NCc3ccco3)o2)cc1,4%,-22%,i,2%,i,-4%
CCC(C)NC(=O)COc1ccccc1[N+](=O)[O-] (stereo not given),8%,-7%,i,1%,i,15%
c1ccc(Sc2ccccn2)cc1,17%,2%,i,21%,i,5%
Cn1cncc1C#Cc1c(-c2ccc(S(C)(=O)=O)cc2)sc2ccccc12,-1%,12µM*,i,1%,i,13µM*
COc1ccc(NC(=O)Nc2cccc3c2O[C@H](CN(C)S(=O)(=O)c2ccc(OC)cc2)[C@@H](C)CN([C@H](C)CO)C3=O)cc1,-1%,?,i,-1%,?,?
CC(=O)Nc1ccc(NC(=O)c2cc(CN3CCCC3)on2)cc1,.,-18%,i,.,i,-1%
Cc1ccc2cc(/C=C3\N=C(c4ccccc4)OC3=O)c(N3CCOCC3)nc2c1,14%,18µM*,i,20%,i,?
Cc1ccc2c(=O)cc(C(=O)Nc3ccc(S(=O)(=O)N(C)Cc4ccccc4)cc3)oc2c1C,.,3.3µM*,i,.,i,4.1µM*
COc1ccc(NC(=O)COC(=O)CCCN2C(=O)c3ccccc3C2=O)cc1Cl,0%,9%,i,15%,i,-4%
COC(=O)CNc1cccc(C(F)(F)F)c1,21%,-11%,i,10%,?,10%
COc1ccc(CCNC(=O)c2c(Nc3ccccc3C)sc(C(=O)c3ccccc3)c2N)cc1OC,.,9.2µM*,i,.,i,?
O=C(NN1CCOCC1)c1cc(-c2cccs2)nc2ccccc12,8%,?,i,4%,i,-17%
Cn1cnnc1SCC(=O)Nc1ccc(C#N)cc1,.,1%,i,.,i,-2%
CCNc1oc(-c2cccc3ccccc23)nc1C#N,?,0%,i,?,i,-8%
